Screening data from PubChem BioAssay.
The entries come from a sample that favours hits as a whole.
ST2 IL33 inh: inhibitors of human ST2 (IL1RL1) binding to IL-33, primary screen, biochemical, AlphaLISA | hit rate 2.3% among 78,000 | inhibition, % for hits at 17 µM | AlphaLISA ST2-Fc/biotin-IL-33 interaction, 1 h | Interleukin-1 receptor-like 1 (Homo sapiens), Q01638 | AID 1259354, 2018; in the data active = inhibition above about 30%
Target sequence (Q01638 whole entry, looked up): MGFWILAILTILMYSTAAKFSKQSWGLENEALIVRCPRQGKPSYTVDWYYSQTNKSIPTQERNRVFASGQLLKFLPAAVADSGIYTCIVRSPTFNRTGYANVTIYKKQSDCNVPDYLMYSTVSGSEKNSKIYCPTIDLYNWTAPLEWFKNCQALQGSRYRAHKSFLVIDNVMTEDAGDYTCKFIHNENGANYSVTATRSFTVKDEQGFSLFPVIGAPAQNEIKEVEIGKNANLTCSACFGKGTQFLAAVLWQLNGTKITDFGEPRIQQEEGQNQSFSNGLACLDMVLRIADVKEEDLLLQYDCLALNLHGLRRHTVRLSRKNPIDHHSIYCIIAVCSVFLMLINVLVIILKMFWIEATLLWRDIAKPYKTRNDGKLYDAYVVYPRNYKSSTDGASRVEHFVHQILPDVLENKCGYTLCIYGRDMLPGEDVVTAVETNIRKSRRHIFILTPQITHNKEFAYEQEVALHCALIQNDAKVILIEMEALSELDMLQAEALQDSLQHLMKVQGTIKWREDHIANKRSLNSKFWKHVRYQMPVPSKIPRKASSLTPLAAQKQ
Of the large screens only hits and unclear results are named; the others gave an inactive call.

Cc1ccc(C(=O)Nc2nnc(N=Cc3ccc(F)cc3)s2)cc1	none
CC(C)c1ccc(C(=O)Nc2ccccc2C(N)=O)cc1	none
O=C1CC(c2ccccc2)CC2=C1C(c1ccccc1Br)Nc1ccccc1N2 (stereo not given)	none
N#Cc1ccc(-c2ccncc2)nc1SCc1ccc(F)cc1	ST2 IL33 inh 34%
O=C(Cc1ccccc1)Nc1cccc(C(=O)O)c1	none
O=C1NC(=Nc2ccccc2)S/C1=C/c1ccc(F)c(Br)c1	ST2 IL33 inh 43%
NC(=O)CSc1oc(-c2ccccc2)nc1S(=O)(=O)c1ccc(Cl)cc1	none
Cn1ccnc1CN1C(=O)CO[C@H]2CN(C3CCOCC3)C[C@H]21	none
Cc1ccc(C(=O)Nc2cccc([N+](=O)[O-])c2)cc1Cl	none
CC(=O)N1c2ccccc2C(=O)OC1c1cccnc1 (stereo not given)	none
O=C(Nc1nccs1)c1cccc(NS(=O)(=O)c2ccc([N+](=O)[O-])cc2)c1	none
COc1ccc(OC)c(C2CCN(c3cc(OC)ncn3)C2)c1 (stereo not given)	none
CN(c1ccccc1)c1ccc(/C=C/[N+](=O)[O-])cc1	ST2 IL33 inh 50%
Cc1ccc(-n2ncc3c(Nc4ccc(F)cc4)ncnc32)c(C)c1	none
O=C1OC(c2cccc([N+](=O)[O-])c2)=N/C1=C\c1ccc(Cl)cc1Cl	none
CN(C)/C(=C1/c2cc([N+](=O)[O-])ccc2-c2c1cc([N+](=O)[O-])cc2[N+](=O)[O-])N1CCOCC1	ST2 IL33 inh 79%
CC(C)(C)c1ccc(OCC(O)CN2CCN(Cc3ccc4c(c3)OCO4)CC2)cc1 (stereo not given)	none
O=[N+]([O-])c1ccccc1S(=O)(=O)NCc1cccnc1	none
CC(C)OCCCn1c(SCC(=O)NC2CCCC2)nc2c(sc3ccccc32)c1=O	none
CCN(CC)c1ccc2cc(-c3nc4ccccc4s3)c(=O)oc2c1	none
Cc1c(CN(C)Cc2cccc(C(C)(C)C)c2O)cnn1C	none
CCSc1nc(CC(=O)NCc2ccc(CC)cn2)cs1	none
CC1CN(C)C(C)c2c1oc1ccc([N+](=O)[O-])cc21 (stereo not given)	ST2 IL33 inh 43%
CC(=O)c1ccc(NC(=O)c2cnc3scc(C)n3c2=O)cc1	none
Cn1c(=O)c2cc(S(=O)(=O)Nc3ccccc3F)ccc2n(C)c1=O	none
Nc1ccc(-c2ccc3ccccc3n2)cc1	none
O=C(CCS(=O)(=O)c1cccc2nonc12)NCCc1ccccc1	none
COc1ccccc1Nc1nc(-c2ccc([N+](=O)[O-])cc2)nc2ccccc12	none
Cc1c(Cl)ccc2c1=NC(=O)C=2c1sc(Nc2ccc(Br)cc2)nc1O	none
COc1ccc(N=C2SCC(=O)N2c2ccc(OC)cc2)cc1	none
Cc1cccc2oc(-c3cccc(N=Cc4cc([N+](=O)[O-])ccc4O)c3)nc12	none
COc1cccc(NC(=O)O[C@@H]2CO[C@H]3[C@@H]2OC[C@@H]3Nc2nccc(-c3ccc(-c4ccccc4)cc3)n2)c1	none
COc1ccccc1NC1=CC(=NS(=O)(=O)c2cccs2)c2ccccc2C1=O	ST2 IL33 inh 90%
Cc1ccc(C)c(NS(=O)(=O)c2ccc(NC(=O)c3ccccc3C)cc2)c1	none
COCCn1c(CNS(=O)(=O)c2cccc(Cl)c2)nc2cccnc21	none
CC(=O)N(CN1C(=O)c2ccccc2C1=O)c1cc(C)ccc1C	none
Cc1cc(C)c(S(N)(=O)=O)c(C)c1	none
CCCCN(CC)S(=O)(=O)c1ccc2[nH]c(=O)cc(C(=O)NCc3cccs3)c2c1	none
CCc1ccc(NC(=O)CCSc2ccccc2)cc1	none
CC1(C(=O)NC2CCCC2)COc2c(oc3ccccc23)C(=O)N1Cc1cccc(F)c1 (stereo not given)	none
O=C(Nc1ccc(Oc2ccccc2)cc1)O[C@@H]1CO[C@H]2[C@@H]1OC[C@@H]2Nc1nccc(-c2cccs2)n1	ST2 IL33 inh 34.0%
Cc1[nH]n(-c2ccc([N+](=O)[O-])cc2)c(=O)c1C=NCC(O)c1ccccc1 (stereo not given)	none
COc1cc(OC)c(OC)cc1CN1CCN(c2cc(C)ccc2C)CC1	ST2 IL33 inh 35%
Cc1nc(N(C)C)nc(N2CCC3(CCC(=O)N(C)CC3)CC2)c1C	none
Cc1ccc(NC(=O)C(NS(=O)(=O)c2cccs2)C(C)C)c(Br)c1 (stereo not given)	none
CC(C)C(C(=O)Nc1cccc(C(F)(F)F)c1)N1C(=O)c2ccccc2C1=O (stereo not given)	none
O=C(Cc1ccccc1)Nc1ccc(S(=O)(=O)N2CCCC2)cc1	none
COc1ccc(CNc2ccc3c(c2)ncn3C)cc1OC	none
O=C1CC(c2ccc(F)c(Br)c2)c2ccc3ccccc3c2N1 (stereo not given)	none
Cc1cccc(C2=N/C(=C\c3ccc(C)o3)C(=O)O2)c1	ST2 IL33 inh 53%
Cc1ccc(-c2noc(CCC(=O)Nc3ccc4c(c3)OCO4)n2)cc1	none
COc1cc(C2CC(c3ccccc3O)=NN2)ccc1O (stereo not given)	ST2 IL33 inh 32%
CCOC(=O)c1c(NC(=O)C(C)C)sc(C)c1C	none
Cn1c(=O)c2c(nc(SCC(=O)Nc3ccc4c(c3)OCO4)n2Cc2ccccc2)n(C)c1=O	none
N/C(=N/OCC(=O)Nc1ccccc1[N+](=O)[O-])c1nonc1N	none
Nc1ccc2nc3c(=O)[nH]c(=O)[nH]c3nc2c1	ST2 IL33 inh 53%
CC(=O)Nc1ccc(S(=O)(=O)Nc2ccc(C(F)(F)F)cc2[N+](=O)[O-])cc1	none
O=C1CCCC2=C1C(c1ccc(O)cc1)Nc1ccc3ccccc3c12 (stereo not given)	none
CCSc1nc(CC(=O)NCc2cc(CC)no2)cs1	none
COc1ccccc1NC1=CC(=O)CC(c2ccccc2)C1 (stereo not given)	none
CC(=O)c1ccc(N2N=C(C)/C(=C/c3ccc(-c4cccc([N+](=O)[O-])c4)o3)C2=O)cc1	none
COc1ccc(Br)cc1/C=c1/sc2nc3ccccc3n2c1=O	none
O=C(c1scc2c1CCCC2)N1CCCC(CNS(=O)(=O)c2cccs2)C1 (stereo not given)	none
Cc1cccc(C2=N/C(=C\c3ccco3)C(=O)O2)c1	ST2 IL33 inh 47%
N#CC1CC(c2ccccc2)=NN1c1ccccc1 (stereo not given)	ST2 IL33 inh 96%
O=C(N1CCN(c2ccccc2Cl)CC1)C1(S(=O)(=O)c2ccc(Cl)cc2)CC1	none
Cc1ccc(Cl)cc1NS(=O)(=O)c1cccc2c1C(=O)c1ccccc1C2=O	ST2 IL33 inh 44%
O=[N+]([O-])c1cccc(N=Cc2nc(-c3ccccc3)oc2O)c1	none
Cc1c(C)n(CC(O)CNc2ccc(Br)cc2)c2ccccc12 (stereo not given)	ST2 IL33 inh 31%
CCn1ccnc1CN(C)Cc1ccc(-c2nc(C(F)(F)F)c(C)c(=O)[nH]2)cc1	none
CC(C)Oc1ccc(C(=O)Nc2ccc(Cl)c(N3CCCS3(=O)=O)c2)cc1	none
Oc1ccccc1C=Nc1ccccc1-c1nnc2n1CCCCC2	none
CN(C)c1ccc(/C=C/c2c([N+](=O)[O-])c(=O)n(C)c(=O)n2C)cc1	none
COc1cc(-c2nc3ccc(Br)cc3c(=O)o2)cc(OC)c1OC	none
CCCCN(C)S(=O)(=O)c1ccc(C(=O)Nc2nnc(-c3ccc(OC)cc3)o2)cc1	none
CC(=O)c1ccc(C(=O)Nc2ccc(N3CCOCC3)cc2)cc1	none
Cc1ccccc1SC1CCN(Cc2nc(-c3ccccc3)no2)CC1	none
CC(C)c1cc(C2CCCN2C(=O)c2cnn3c2CCCC3)no1 (stereo not given)	ST2 IL33 inh 32%
O[C@@H]1CN(Cc2cnn(-c3ccccc3)c2)CC[C@H]1c1ccc(F)cc1	none
N#Cc1ccc(C(c2c(O)[nH]c(=O)[nH]c2=O)c2c(O)[nH]c(=O)[nH]c2=O)cc1	none
CC1=NN(c2ccccc2)C(=O)/C1=C/c1ccc(O)c(Cl)c1	none
